In PubChem BioAssay (NCI):
Compounds without any hit were thinned out: in the full panel of roughly 83,000, 20% have a hit.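 Single-concentration screen, 48 h exposure, 96-well plates. Endpoint: percent growth. Below 10 = active.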 Activity calls are given as the source filed them.

Experiments:
Assay in all cases: NCI-60 one-dose screen, 48 h (100 = growth as untreated, 0 = no growth, -100 = all killed)
Conditions in all cases: 10 µM unless noted
RPMI-8226 leukemia = test system: RPMI-8226 leukemia
OVCAR-8 ovarian = test system: OVCAR-8 ovarian
OVCAR-5 ovarian = test system: OVCAR-5 ovarian
OVCAR-4 ovarian = test system: OVCAR-4 ovarian
SK-OV-3 ovarian = test system: SK-OV-3 ovarian
IGROV1 ovarian = test system: IGROV1 ovarian
OVCAR-3 ovarian = test system: OVCAR-3 ovarian
HS 578T breast = test system: HS 578T breast
NCI/ADR-RES ovarian = test system: NCI/ADR-RES ovarian
T-47D breast = test system: T-47D breast

SMILES	growth (RPMI-8226 leukemia)	growth (OVCAR-8 ovarian)	growth (OVCAR-5 ovarian)	growth (OVCAR-4 ovarian)	growth (SK-OV-3 ovarian)	growth (IGROV1 ovarian)	growth (OVCAR-3 ovarian)	growth (HS 578T breast)	growth (NCI/ADR-RES ovarian)	growth (T-47D breast)
N#Cc1c(-c2ccc(F)cc2)nc(N/N=C/c2cccc(O)c2)nc1N1CCOCC1	41.3% (inactive)	69.7% (inactive)	108% (inactive)	79.7% (inactive)	93.9% (inactive)	61.4% (inactive)	78.6% (inactive)	84.4% (inactive)	72.8% (inactive)	89.2% (inactive)
COCCc1n(Cc2ccc3ccccc3c2)c2ccccc2[n+]1Cc1ccc2ccccc2c1	-52.7% (active)	-54.6% (active)	-2.95% (active)	-4.37% (active)	-14.6% (active)	-63.4% (active)	-72.8% (active)	-6.4% (active)	84.4% (inactive)	-16.7% (active)
Nc1cc(N)c(S(=O)(=O)O)cc1N=Nc1cc([N+](=O)[O-])ccc1O	98.8% (inactive)	99.5% (inactive)	108% (inactive)	109% (inactive)	93.8% (inactive)	106% (inactive)	113% (inactive)	103% (inactive)	106% (inactive)	97.2% (inactive)
CCC1=C[C@H]2CN(CCc3c([nH]c4ccccc34)[C@@](C(=O)OC)(c3cc4c(cc3OC)N(C)[C@H]3[C@@](O)(C(=O)OC)[C@H](OC(C)=O)[C@]5(CC)[C@@H]6C[C@@H]6CN6CC[C@]43[C@@H]65)C2)C1	-25.3% (active)	8.29% (active)	42% (inactive)	37.6% (inactive)	17.9% (inactive)	21.6% (inactive)	0.761% (active)	10.8% (inactive)	28% (inactive)	70% (inactive)
O=c1cc(/C=N\Nc2nc(-c3ccc(Cl)cc3Cl)cs2)c2cc(Cl)ccc2o1	90.8% (inactive)	99.7% (inactive)	96.9% (inactive)	85.3% (inactive)	81.8% (inactive)	79.8% (inactive)	101% (inactive)	101% (inactive)	98.1% (inactive)	69.7% (inactive)
O=C1NN(c2ccccc2)C(c2ccc3c(c2)OCO3)N2CCC[C@@H]12 (stereo not given in full)	105% (inactive)	96.8% (inactive)	108% (inactive)	108% (inactive)	99% (inactive)	89.7% (inactive)	100% (inactive)	104% (inactive)	97.9% (inactive)	90.9% (inactive)
O=C(Nc1cc(=O)[nH]c(=O)[nH]1)C(Cl)Cl	101% (inactive)	102% (inactive)	112% (inactive)	112% (inactive)	107% (inactive)	108% (inactive)	113% (inactive)	95.4% (inactive)	111% (inactive)	91.4% (inactive)
Cc1cc(C)nc(NS(=O)(=O)c2ccc(Nc3ccc4c5c(n(CCCN(C)C)c(=O)c4c3)-c3ccccc3C5=O)cc2)n1	85.4% (inactive)	74.4% (inactive)	111% (inactive)	107% (inactive)	96.1% (inactive)	74.2% (inactive)	83.7% (inactive)	93.2% (inactive)	98.6% (inactive)	102% (inactive)
O=C(/C(=C/c1ccc([N+](=O)[O-])cc1)SCc1ccccc1)c1ccc(Cl)cc1	-15.8% (active)	76.2% (inactive)	95.4% (inactive)	74.5% (inactive)	87.6% (inactive)	57% (inactive)	70.6% (inactive)	75.7% (inactive)	62% (inactive)	47.8% (inactive)
CO[C@@]12C=C[C@@]34CCC(=O)N3c3ccccc3[C@@H](O1)C4C2	94.6% (inactive)	97.7% (inactive)	101% (inactive)	109% (inactive)	107% (inactive)	99.1% (inactive)	108% (inactive)	95.3% (inactive)	97.7% (inactive)	96.2% (inactive)
O=C(Nc1cc(Nc2ncccc2-c2ncnc3nc[nH]c23)ccc1F)c1cc(C(F)(F)F)cc(C(F)(F)F)c1	-13% (active)	-9.42% (active)	-41% (active)	-48.5% (active)	-18% (active)	2.77% (active)	-1.23% (active)	-19.1% (active)	-20.8% (active)	11.1% (inactive)
CNCc1cccc2c1OCCOCCOCCN(CCN1CCOCC1)S(=O)(=O)c1ccc(cc1)-c1cnc(N)c(n1)C(=O)N2	54.8% (inactive)	62.2% (inactive)	119% (inactive)	54.8% (inactive)	17.3% (inactive)	47.9% (inactive)	49.4% (inactive)	47.5% (inactive)	108% (inactive)	101% (inactive)
CCCn1c2cc(OCc3cn(-c4ccc(Br)cc4)nn3)ccc2c2ccnc(C)c21	33% (inactive)	50.8% (inactive)	68.3% (inactive)	-44% (active)	85.7% (inactive)	49.1% (inactive)	60.5% (inactive)	66.9% (inactive)	63.1% (inactive)	66.6% (inactive)
CCC[S@@](=O)c1ccc2nc(NC(=O)OC)[nH]c2c1	95% (inactive)	77.1% (inactive)	102% (inactive)	98.9% (inactive)	63.6% (inactive)	91.3% (inactive)	93.5% (inactive)	91.2% (inactive)	91.5% (inactive)	78.1% (inactive)
CCCNc1nc(C)[nH]c(=O)c1S	87.4% (inactive)	105% (inactive)	113% (inactive)	105% (inactive)	134% (inactive)	102% (inactive)	106% (inactive)	137% (inactive)	109% (inactive)	98.6% (inactive)
OCCNc1nc(NCCO)nc(Nc2ccc(C3=NN(c4cc(Cl)cc(Cl)c4)C(c4ccc(Cl)cc4)C3)cc2)n1 (stereo not given)	-8.1% (active)	20.8% (inactive)	86% (inactive)	-17.6% (active)	83.1% (inactive)	-11.6% (active)	-60.4% (active)	11.6% (inactive)	20.6% (inactive)	87.1% (inactive)
COc1ccc(-c2cs/c(=N\N=C\c3ccc(O)cc3O)n2/N=C/c2ccc(O)cc2O)cc1	-25.9% (active)	-17.1% (active)	10.6% (inactive)	-7.88% (active)	-30.8% (active)	-17.2% (active)	-63.5% (active)	24.1% (inactive)	-12.4% (active)	-36.8% (active)
